Measured values from the supplement of paper PMC10646978.
± gives the standard deviation.

Tests used:
Conditions in all cases: modulator concentration 10 µM
[1] = tested on: RAW-Dual (murine macrophage reporter line); experiment: NF-kB reporter (SEAP) activity fold change vs agonist alone; higher = enhanced NF-kB activity
In short: (§1)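 RAW-Dual murine macrophage reporter cells were plated at 50 000 per well in 384-well plates, pin-transferred compound to 10 μM final, and pre-incubated for 1 hour at 37 °C before a PRR agonist was added and the cells incubated overnight. NF-κB activity was read from supernatant SEAP with QUANTI-Blue at 620 nm absorbance, and IRF activity from Lucia luciferase with QUANTI-Luc by luminescence. Each signal was expressed as fold change by dividing by the mean agonist-only control on the same plate. Two replicate plates were averaged, with errors obtained by propagation.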

[2] = tested on: RAW-Dual (murine macrophage reporter line); experiment: IRF reporter (Lucia luciferase) activity fold change vs agonist alone; higher = enhanced IRF activity
In short: as §1

[3] = tested on: RAW-Dual (murine macrophage reporter line); experiment: viability score (confluency relative to resting cells, overnight) (fraction); higher = more viable, active = viable (0.7 or more)
In short: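 RAW-Dual macrophages in 384-well plates were incubated overnight with compound, final concentration 10 μM. Confluency images from IncuCyte were processed in IncuCyte software into two masks covering all imaged wells. The viability score is each well's confluency relative to resting cells, and a compound met the cutoff when both masks exceeded 70% of resting cells.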

[4] = agonist: CpG ODN 1826 0.5 ug/mL

| SMILES | NF-kB reporter [1, 4] | NF-kB reporter ([1]; agonist: LPS 0.1 ug/mL) | NF-kB reporter ([1]; agonist: MPLA […]) | IRF reporter ([2]; agonist: 3'3'-cGAMP 10 ug/mL) | IRF reporter ([2]; agonist: LPS 0.1 ug/mL) | IRF reporter ([2]; agonist: MPLA […]) | viability score [3] |
| --- | --- | --- | --- | --- | --- | --- | --- |
| CC[C@H](C)C(=O)O[C@H]1C[C@@H](C)C=C2C=C[C@H](C)[C@H](CC[C@@H]3C[C@@H](O)CC(=O)O3)[C@H]21 | 2.37 ± 0.12 | 1.5 ± 0.12 | 1.77 ± 0.078 | 0.639 ± 0.058 | 0.795 ± 0.055 | 0.776 ± 0.17 | 0.238 (inactive) |
| O=C(Cn1cnc(-c2ccc(F)cc2)cc1=O)N1CCOCC1 | 0.891 ± 0.06 | 1.07 ± 0.13 | 1.18 ± 0.075 | 1.04 ± 0.047 | 1.3 ± 0.27 | 1.44 ± 0.45 | 0.99 (active) |
| CC(=O)Oc1cc2c(s1)CCN(C(C(=O)C1CC1)c1ccccc1F)C2 (configuration not stated) | 0.988 ± 0.15 | 1.2 ± 0.36 | 0.844 ± 0.05 | 0.919 ± 0.035 | 1.28 ± 0.31 | 1.1 ± 0.18 | 0.985 (active) |
| c1ccc(-c2cc3c4cccn4ccn3c2)cc1 | 1.03 ± 0.1 | 0.87 ± 0.068 | 0.848 ± 0.085 | 0.31 ± 0.029 | 1.29 ± 0.21 | 1.32 ± 0.39 | 1.04 (active) |
| COc1cccc2c1C(=O)c1c(O)c3c(c(O)c1C2=O)C[C@@](O)(C(=O)CO)C[C@@H]3O[C@H]1C[C@H](N)[C@H](O)[C@H](C)O1.Cl | 0.0942 ± 0.012 | 0.0784 ± 0.0047 | 0.178 ± 0.036 | 0.101 ± 0.014 | 0.0915 ± 0.01 | 0.127 ± 0.024 | 0.372 (inactive) |
| COc1ccc(C)cc1NC(=O)CN(c1cccc(Br)c1)S(=O)(=O)c1ccccc1 | 0.904 ± 0.077 | 0.97 ± 0.053 | 0.915 ± 0.062 | 0.94 ± 0.023 | 1.11 ± 0.092 | 0.809 ± 0.18 | 1.02 (active) |
| CC(=Cc1ccccc1)CN1CC(C)OC(C)C1 (configuration not stated) | 0.788 ± 0.063 | 0.788 ± 0.05 | 1.04 ± 0.12 | 0.933 ± 0.044 | 1.28 ± 0.074 | 1.47 ± 0.17 | 0.956 (active) |
| CCC(C(=O)N1CCN(CCn2ccnc2-c2ccccc2)CC1)c1ccccc1 (configuration not stated) | 0.982 ± 0.17 | 0.999 ± 0.14 | 1.24 ± 0.076 | 1 ± 0.13 | 1.04 ± 0.24 | 0.956 ± 0.4 | 0.984 (active) |
| O=C(CCCN1CCC(O)(c2ccc(Cl)cc2)CC1)c1ccc(F)cc1 | 0.827 ± 0.13 | 0.893 ± 0.074 | 1.12 ± 0.098 | 1.05 ± 0.071 | 1.36 ± 0.092 | 1.38 ± 0.13 | 1.01 (active) |
| Oc1ccc(N=Cc2ccccc2O)cc1 | 1.35 ± 0.17 | 1.24 ± 0.086 | 1.51 ± 0.1 | 0.491 ± 0.11 | 0.733 ± 0.043 | 0.839 ± 0.14 | 0.584 (inactive) |
| CCOC(=O)CC(C(=O)OCC)P(=O)(c1ccccc1)c1ccccc1 (configuration not stated) | 0.85 ± 0.048 | 0.943 ± 0.086 | 1.02 ± 0.14 | 0.993 ± 0.061 | 1.17 ± 0.095 | 1.15 ± 0.23 | 1.01 (active) |
| O=C1C(=CNCCN2CCOCC2)C(C(F)(F)F)=NN1c1nc2ccccc2s1 | 0.967 ± 0.079 | 1.01 ± 0.056 | 0.863 ± 0.06 | 0.947 ± 0.044 | 1.32 ± 0.17 | 0.98 ± 0.065 | 1.01 (active) |
| Cc1cc(=O)n2c(-c3cccc(NC(=O)c4ccc(C(F)(F)F)cc4)c3)csc2n1 | 0.824 ± 0.044 | 1.12 ± 0.09 | 1.68 ± 0.46 | 0.731 ± 0.035 | 1.28 ± 0.21 | 1.5 ± 0.44 | 0.99 (active) |
| O=C(NCCCn1ccc2cccnc21)c1nc2ccccc2s1 | 0.766 ± 0.19 | 1.04 ± 0.092 | 1.09 ± 0.07 | 0.813 ± 0.071 | 0.942 ± 0.22 | 1.02 ± 0.15 | 1 (active) |
| COc1c(O)cc(O)cc1O | 1.03 ± 0.095 | 1.08 ± 0.057 | 1.1 ± 0.047 | 1.07 ± 0.069 | 0.985 ± 0.078 | 1.02 ± 0.17 | 0.996 (active) |
| O=C(OCCO)c1cc(Cl)c(C(=O)OCCO)cc1Cl | 0.979 ± 0.062 | 1 ± 0.065 | 0.936 ± 0.079 | 0.987 ± 0.034 | 1.49 ± 0.1 | 1.23 ± 0.11 | 1 (active) |
| N[C@@H]1CONC1=O | 0.988 ± 0.074 | 0.913 ± 0.14 | 0.959 ± 0.037 | 0.929 ± 0.092 | 1.05 ± 0.094 | 1.06 ± 0.082 | 1 (active) |
| O=C(NC1CCC(Oc2ncc(F)cn2)CC1)c1cccc(F)c1 (configuration not stated) | 0.976 ± 0.084 | 1.01 ± 0.079 | 0.913 ± 0.079 | 1.01 ± 0.064 | 1.08 ± 0.088 | 1.04 ± 0.27 | 1.01 (active) |
| CCOc1ccccc1OCCOCCOc1ccc(Br)cc1Cl | 0.905 ± 0.051 | 0.9 ± 0.13 | 1.22 ± 0.044 | 0.876 ± 0.034 | 0.979 ± 0.088 | 1.02 ± 0.12 | 0.992 (active) |
| NCCCCC(NC(CCc1ccccc1)C(=O)O)C(=O)N1CCCC1C(=O)O (configuration not stated) | 1.33 ± 0.32 | 0.955 ± 0.083 | 1.03 ± 0.088 | 0.947 ± 0.032 | 1.09 ± 0.13 | 1.02 ± 0.13 | 0.998 (active) |
| CN1CCC2(CC1)NC(=O)N(CC(=O)N1CCc3ccccc31)C2=O | 0.927 ± 0.094 | 1.14 ± 0.096 | 0.942 ± 0.11 | 1.01 ± 0.063 | 1.18 ± 0.14 | 1.2 ± 0.1 | 1.02 (active) |
| CCn1nccc1C(=O)N1CCN(S(C)(=O)=O)CC1 | 1.02 ± 0.066 | 0.929 ± 0.092 | 0.991 ± 0.028 | 1.01 ± 0.069 | 0.994 ± 0.061 | 0.847 ± 0.13 | 1 (active) |
| CC(=O)Nc1ccc(NC(=S)NC(=O)C=Cc2ccc(Cl)cc2Cl)cc1 | 0.64 ± 0.05 | 0.741 ± 0.059 | 0.933 ± 0.095 | 0.428 ± 0.031 | 1.33 ± 0.12 | 1.3 ± 0.22 | 1 (active) |
| Cc1cc(NC2CCCC2)nc2ccccc12 | 0.798 ± 0.21 | 1.48 ± 0.12 | 1.91 ± 0.27 | 1.12 ± 0.068 | 1.88 ± 0.28 | 2.72 ± 0.43 | 0.608 (inactive) |
| Cc1c(NC(=S)NC(=O)c2ccccc2[N+](=O)[O-])cccc1-c1nc2ccccc2s1 | 1.09 ± 0.087 | 1.07 ± 0.073 | 0.933 ± 0.064 | 0.88 ± 0.021 | 1.47 ± 0.2 | 1.07 ± 0.2 | 1.02 (active) |
| CCOC(=O)C(CC)Oc1ccc2c(C)c(CC)c(=O)oc2c1 (configuration not stated) | 0.955 ± 0.063 | 0.875 ± 0.071 | 0.976 ± 0.035 | 0.832 ± 0.03 | 0.852 ± 0.13 | 0.848 ± 0.27 | 0.986 (active) |
